Screening data (PubChem BioAssay)
Shown are actives, neighbours in structure and some others; about 8.8% of the full set was active somewhere.
HT1080 IDH1KD tx: qHTS for induction of synthetic lethality in tumor cells producing 2HG: qHTS for the HT-1080-IDH1KD cell line; HT-1080 IDH1 knockdown viability, ATP luminescence, 48 h; Potency, µM (series often up to 46.1 µM), for the others: at the highest dose activity, negative = toxicity, hits mostly cytotoxic; actives 2% (n = 360,000);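 note: potency is the fitted concentration of half-maximal effect; 0% = DMSO wells and -100% = cell-free medium wells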
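Cytotoxicity counter-line: IDH1KD HT-1080, 48 h, CellTiter-Glo. Curves classed by r2, magnitude and activity.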
IL-1B inflam inh: qHTS for Inhibitors of Inflammasome Signaling: IL-1-beta AlphaLISA Primary Screen; activity change, % at 57.5 µM; actives 4.7% (n = 360,000); THP-1 LPS/ATP IL-1B secretion, AlphaLISA, 16 h; active compounds read low; in the data active = activity change below about -50%; inconclusive = mostly about -30% to -49%
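THP-1 cells pretreated 1 hr with compounds (up to 57.5 uM final), then stimulated with LPS (250 ng/mL final) plus ATP (1.25 mM final); secreted IL-1B measured by AlphaLISA after 16 hr, decreased signal indicating inhibition.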
KB-V1 MDR tox: qHTS assay for MDR1-selective chemotherapeutics: Primary screen using the drug-selected MDR subline cells KB-V1; KB-V1 MDR cells viability, CellTiter-Glo, 72 h; Potency, µM (titrated, usually from 46.1 µM), most hits filed as cytotoxic; actives 3.4% (n = 400,000); note: potency is the fitted concentration of half-maximal effect; nearly all actives have a fitted effect of over 60% in size
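KB-V1 cells (P-gp-expressing MDR subline of KB-3-1) in phenol-red-free DMEM with 10% FBS were exposed to library compounds over a concentration series for 72 h at 37 degrees C. Viability read by CellTiter-Glo luminescence; concentration-effect curves fitted after normalization.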
HT1080-NT tox: qHTS for induction of synthetic lethality in tumor cells producing 2HG: qHTS for the HT-1080-NT fibrosarcoma cell line | actives 1.6% (n = 360,000) | AID 686970, 2013 | Potency, µM (top dose mostly 46.1 µM), for the others: top-dose activity, negative = less viability, actives largely listed as cytotoxic | HT-1080-NT fibrosarcoma viability, CellTiter-Glo ATP luminescence, 48 h;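 note: NT is the 2HG producing partner of a matched IDH1 knockdown line; potency is the fitted concentration of half-maximal effect; 0% = DMSO-treated cells and -100% = media-only wells without cells; nearly all actives have a fitted effect of over 55% in size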
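Compounds were tested in concentration-response format on HT-1080-NT cells for 48 hours at 37 degrees C. Cell viability came from CellTiter-Glo luminescence; curves were classified by r2, response magnitude and activity.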
KB-3-1 tox: qHTS assay for MDR1-selective chemotherapeutics: Primary screen using the parental adenocarcinoma cell KB-3-1; KB-3-1 viability, CellTiter-Glo ATP luminescence, 72 h; Potency, µM (series often up to 46.1 µM), usual class: cytotoxic; actives 1.4% (n = 400,000); note: potency is the fitted concentration of half-maximal effect; nearly all actives have a fitted effect of over 60% in size
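Screening of KB-3-1 cells (DMEM, 10% FBS, phenol-red free) ran from lowest to highest compound concentration; after 72 h at 37 °C viability was read luminescently and curves fitted.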
* = called active by the depositor; [ ] = dose if it differs, or a comment. Unless noted, calls come from the whole dose curve; as a rule, active = well fitted curve in the direction sought with a large enough effect; inconclusive = small, poorly fitted or top-dose-only effect, or another doubt; inactive = no such curve, though single readings can be large; an effect the other way counts as inactive or inconclusive. Unless noted, % is set by controls: 0 for no effect and ±100 for the full control effect.

`O=C(Nc1cccc(S(=O)(=O)N2CCCC2)c1)c1ccc2c(=O)n3c(nc2c1)CCCCC3` gave HT1080 IDH1KD tx -15%, IL-1B inflam inh -62*, KB-V1 MDR tox inconclusive, HT1080-NT tox -17% and KB-3-1 tox inconclusive.
For CCN(CC)C(=O)[C@H]1C[C@H](CC(=O)NCCCn2ccnc2)C(=O)N2CCc3c([nH]c4cc(-c5ccco5)ccc34)[C@]12C the results were HT1080 IDH1KD tx -1%, IL-1B inflam inh 2, KB-V1 MDR tox inactive, HT1080-NT tox -1% and KB-3-1 tox inactive.
Screening Cn1cc(/C=N/n2cnc3scc(-c4ccccc4)c3c2=O)c2ccccc21 returned HT1080 IDH1KD tx inconclusive, IL-1B inflam inh 52, KB-V1 MDR tox 2.1µM*, HT1080-NT tox inconclusive and KB-3-1 tox 5.2µM*.
For O=C(c1ccco1)N1N=C(c2ccc(Br)cc2)CC1c1ccco1 (stereo not drawn) the results were HT1080 IDH1KD tx 10%, IL-1B inflam inh -67*, KB-V1 MDR tox inactive, HT1080-NT tox 5%[9.24 µM] and KB-3-1 tox inactive.
`Cc1ccc(NC(=O)C2CCCC2)cc1Cl` gave HT1080 IDH1KD tx -15%, IL-1B inflam inh -24, KB-V1 MDR tox inactive, HT1080-NT tox -7% and KB-3-1 tox inactive.
Screening C/C=C(/C)C(=O)O[C@@H]1c2c(ccc3ccc(=O)oc23)O[C@@H]1C(C)(C)OC(=O)/C(C)=C\C returned HT1080 IDH1KD tx inconclusive, IL-1B inflam inh -11, KB-V1 MDR tox 6.5µM*, HT1080-NT tox inconclusive and KB-3-1 tox inconclusive.
Screening CC(=O)c1cnc2ncnn2c1C returned HT1080 IDH1KD tx 9%, IL-1B inflam inh 11, KB-V1 MDR tox inconclusive, HT1080-NT tox 13% and KB-3-1 tox inactive.
Cc1ccccc1C(=O)NCc1ccc2c(c1)CCN2C(=O)c1ccc(F)cc1 was read as KB-V1 MDR tox inactive and KB-3-1 tox inactive.
`Cn1c(=O)c([N+](=O)[O-])c(NCCc2ccccc2)c2ccccc21` gave HT1080 IDH1KD tx -20%, IL-1B inflam inh -10, KB-V1 MDR tox inconclusive, HT1080-NT tox -3% and KB-3-1 tox inactive.
For Cc1ccc(OCCCn2cc(C#N)c3ccccc32)cc1 the results were HT1080 IDH1KD tx -3%, IL-1B inflam inh -21, KB-V1 MDR tox 16µM*, HT1080-NT tox -1% and KB-3-1 tox inconclusive.
`CCC(C(=O)Nc1ccccc1)n1nc(-c2cc(C)ccc2C)ccc1=O` (stereo not drawn) gave KB-V1 MDR tox inactive and KB-3-1 tox inactive.
For Cc1sc2nc(CN3CCOCC3)nc(Cl)c2c1C the results were HT1080 IDH1KD tx -5%, IL-1B inflam inh -96*, KB-V1 MDR tox inactive, HT1080-NT tox 2% and KB-3-1 tox inconclusive.
`CC1CCCC(NC(=O)C2COc3ccccc3O2)C1C` (stereo not drawn) gave HT1080 IDH1KD tx 2%, IL-1B inflam inh -1, KB-V1 MDR tox 13µM*, HT1080-NT tox -2% and KB-3-1 tox inactive.
For CCOC(=O)c1ccc(NC(=S)N2CCSC2c2ccc(OC)cc2)cc1 (stereo not drawn) the results were HT1080 IDH1KD tx 0%, IL-1B inflam inh 26, KB-V1 MDR tox 18µM*, HT1080-NT tox 1% and KB-3-1 tox inactive.
COc1ccc(-c2cc(C(=O)NCc3cccnc3)no2)cc1OC was read as HT1080 IDH1KD tx 0%, IL-1B inflam inh -5, KB-V1 MDR tox 21µM*, HT1080-NT tox 4% and KB-3-1 tox inactive.
`O=c1[nH]c2cc3ccccc3cc2nc1C(F)(F)F` gave HT1080 IDH1KD tx 1%, IL-1B inflam inh -3, KB-V1 MDR tox inactive, HT1080-NT tox -5% and KB-3-1 tox inactive.
O=C1Cc2cc(S(=O)(=O)N3CCN(c4cccc(C(F)(F)F)c4)CC3)ccc2N1 was read as KB-V1 MDR tox inactive and KB-3-1 tox inactive.
